Reference: PubChem BioAssay AID1117319 (Southern Research Institute, 2015)
Values joined by “and” are separate entries in the source; they are usually repeats but may differ in a detail not shown here. Equal entries are not always repeated. The whole screen tested about 260,000 compounds, of which about 1,500 (0.58%) were called active. Another 5% or so got no clear call; they are omitted.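 The calls were made as follows: active = inhibition above a set limit at one or more doses, reproduced on every date tested; inconclusive = results disagree between test dates, or hit never tested in dose response; inactive = the rest.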 Only a sample is shown. Potency and affinity values are given separately.

target: Virion infectivity factor (Human immunodeficiency virus type 1 group M subtype B (isolate BH10)) + Virion infectivity factor (Human immunodeficiency virus type 1 group M subtype B (isolate BRU/LAI)) + Virion infectivity factor (Human immunodeficiency virus type 1 group M subtype B (isolate PCV12)) + Virion infectivity factor (Human immunodeficiency virus type 1 group M subtype B (isolate HXB2)) + DNA dC->dU-editing enzyme APOBEC-3G (Homo sapiens) (UniProt P69720+P69721+P69722+P69723+Q9HC16); assay: inhibitors of Vif binding to APOBEC3G peptide, primary screen, biochemical, TR-FRET, GST-Vif 1-94, biotin-A3G peptide, dose response retest (AID 1117319); conditions: active compounds read high;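 also: Vif residues 1-94 fused to GST binding biotinylated APOBEC3G peptide 110-148; 0% = full assay without inhibitor and 100% = GST in place of GST-Vif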

inhibition, inactive:
Cc1ccccc1C(=O)O/N=C1\CCS(=O)(=O)c2sccc21 1.21%
CCCCOc1ccc(S(=O)(=O)Nc2cc(OC)ccc2OC)cc1 1.88%
CCOc1ccc(S(=O)(=O)Nc2cc(OC)ccc2OC)cc1 6.81%
CCOc1ccc(/C=N/NC(=O)CN2CCCCCCC2)cc1 7.01%
COc1ccc(NC(=O)NNC(=O)c2ccc(Cl)cc2Cl)cc1OC 0.67%
O=C(O)c1cccc(S(=O)(=O)Nc2ccccc2Cl)c1 65.8%
Cc1c(Cl)cccc1NS(=O)(=O)c1ccccc1 -1.9%
O=C(O)c1ccc(NS(=O)(=O)c2ccc3c(c2)C2C=CCC2C(c2ccccc2F)N3)cc1 (configuration not stated) -10%
COc1cccc(NS(=O)(=O)c2ccc3c(c2)NC(=O)CC(=O)N3)c1 -6.3%
CN(C)CCNC(=O)Cn1nc(C(F)F)cc1C1CC1 12.5%
O=C(Nc1nc2c(ccc3ccccc32)s1)c1cc([N+](=O)[O-])ccc1N1CCOCC1 -2.48%
CC(=O)Oc1ccccc1C(=O)N1CCN(S(=O)(=O)c2ccc3ccccc3c2)CC1 -7.33%
Cc1cc(C)n(CC(=O)NNC(=O)c2ccc(S(C)(=O)=O)cc2)n1 -6.9%
CC(=O)c1ccc(NC(=O)Cn2nc(C)cc2C)cc1 1.14%
Cc1nc(C)n(CC(O)COc2ccc(C(=O)c3ccccc3)cc2)n1 (configuration not stated) 11.5%
CCc1cc(=O)oc2cc(C)c(CN3CCCC(C)C3)c(O)c12 (configuration not stated) 11.2% and 11.8%
CCCc1cc(=O)oc2c(CN3CCCC3)c(O)c(Cl)cc12 8.61%
CCCc1cc(=O)oc2c(CN3CCCC3)c(O)ccc12 -2.7%
Cc1cc2oc(=O)cc(CN3CCCCC3)c2cc1O -5.08%
Fc1ccc2nc(Nc3ccccc3)sc2c1 -8.41%
CCCCNC(=O)CN1CCN(Cc2ccc3cc(OC)ccc3c2)CC1 -10.8%
CCN1CCc2c(sc3c2c(NCc2ccco2)nc2nnnn23)C1 11.3%
CSc1nc(NCc2ccco2)c2c3c(sc2n1)CN(C)CC3 21.2%
Cc1ccc(OCC(=O)N/N=C2/SCC(=O)N2Cc2ccco2)cc1 11.4%
Cc1ccc(-c2nnc(SCC(=O)NNC(=O)COc3cccc(C)c3)n2C)cc1 -3.33%
C=CCn1c(C)cc(C(=O)CSc2nc3ccccc3c(=O)[nH]2)c1C 11.7%
COCCn1c(C)cc(C(=O)CSc2nc3ccccc3c(=O)[nH]2)c1C 25.5%
COc1ccccc1C1CCN(Cc2ccc(Cl)c(Cl)c2)CC1 -7.3%
CC(C)(C)C(=O)Cn1c[n+](N)cn1 2.71%
Cc1c(Br)c(=O)oc2c(Br)c(O)ccc12 -6.73%
Cc1c(Br)c(=O)oc2c(C)c(O)ccc12 -26.6%
Cc1cc(SCC(=O)N/N=C/c2ccc(O)c(O)c2)c(C)cc1Br 7.89%
Cc1cc(SCC(=O)N/N=C/c2ccc(O)cc2O)c(C)cc1Br 31.7%
COc1ccc(CN2C(=O)c3cccnc3C2=O)cc1S(=O)(=O)N1CCCCC1C (configuration not stated) 1.43%
CCOC(=O)C1=C(C)C(c2ccccc2OC)NC(=O)N1 (configuration not stated) 25.5%
N#CCc1ccc(Oc2ncccn2)cc1 2.04%
O=C(c1ccccc1)c1ccc(Oc2ncccn2)cc1 -0.66%
O=C(COC(=O)c1ccccc1Nc1ccc(SC(F)F)cc1)NC1CC1 -3.33%
CCCCCOc1ccc(C(=O)NCC(=O)NCC(=O)OCC)cc1 21.7%
CCCCOc1ccc(C(=O)NCC(=O)OCCCOC(=O)CNC(=O)c2ccc(OCCCC)cc2)cc1 -9.89%
NC(=O)C1CCN(C(=O)c2cc3n(n2)C(C(F)(F)F)CC(c2ccco2)N3)CC1 (configuration not stated) 21.3%
NC(=O)c1cc2n(n1)C(C(F)(F)F)CC(c1ccco1)N2 (configuration not stated) 28%
O=C(O)c1cc2n(n1)C(C(F)(F)F)CC(c1ccco1)N2 (configuration not stated) 23.7%
COc1ccccc1N1CCN(C(=O)c2cc3n(n2)C(C(F)(F)F)CC(c2ccco2)N3)CC1 (configuration not stated) 3.76%
O=C(c1cc(-n2cnnc2)ccc1Cl)N1CCN(c2nc(-c3ccccc3)cs2)CC1 -0.17%
O=C(NC12CC3CC(CC(C3)C1)C2)N(Cc1ccccc1)Cc1ccncc1 -2.12%
Cc1cc(C)n2nc(SCCCC(=O)c3ccccc3)nc2n1 -0.54%
COc1ccccc1NC(=S)NNC(=O)c1cc(C)n(C)n1 5.87%
COc1ccc2[nH]c(C)c(CCNC(=S)Nc3ccccc3C)c2c1 -0.27%
O=c1oc2ccccc2c2oc3cc(O)c(O)cc3c12 24.2%
O=c1oc2cc(O)ccc2c2ccccc12 -45.8%
O=c1oc2cc(O)c(Cl)cc2c2ccccc12 -238%
O=c1oc2cc(O)ccc2c2oc3cc(O)ccc3c12 21.4%
COc1cccc(NC(=O)CN(C)C(=O)c2cc(-c3cccc(Br)c3)nc3ccccc23)c1 4.76%
CCOC(=O)c1nc(NCc2cccc(OC)c2)c2ccccc2n1 -2.69%
O=C(COC(=O)c1cc(=O)[nH]c2ccccc12)NC1CCCC1 8.34%
CCOC(=O)c1cnc2c(C#N)cnn2c1N -5.32%
CCOC(=O)c1cnc2c(C(=O)OCC)cnn2c1N 4.51%
CCSc1nc(-c2ccccc2)c(-c2ccccc2)n1CC(O)CO (configuration not stated) -5.14%
Cc1ccc[n+](-c2[nH]c(=O)sc2/C=N/N=C(\[O-])CCn2c3ccccc3c3ccccc32)c1 -0.87%
CCc1ccc[n+](-c2[nH]c(=O)sc2/C=N/NC([S-])=Nc2ccccc2)c1 30%
O=C(Nc1ccc(F)cc1Cl)c1ccc2c(=O)n3c(nc2c1)CCC3 2.76%
